Assay results as given in PubChem BioAssay (NCI).
This is part of a sample that, as a whole, favours compounds with a hit. Of some 79,000 tested, about 15% had one in any assay. Values without a mark were called inactive. Activity calls are given as the source filed them. Cut-off read from the data, not from the text of the source: active = growth inhibition above about 70%; inactive = the rest.

Legend:
[1] = NCI Yeast Anticancer Drug Screen. Data for the rad52 strain (AID 147);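 note: 0% = growth of vehicle-treated control cultures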; settings: S. cerevisiae rad52 mutant growth inhibition, stronger effect = higher value
In short: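 Compounds are applied to a genetically defined yeast strain lacking normal DNA damage repair, and inhibition of growth is expressed relative to cultures given vehicle only.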

[2] = NCI Yeast Anticancer Drug Screen. Data for the wt1 strain (AID 149);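 note: 0% = growth of vehicle-treated wt1 cultures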; settings: S. cerevisiae wt1 strain (SPY 50644) growth inhibition, stronger effect = higher value
In short: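 Using yeast strain wt1, compound-induced growth inhibition was determined against vehicle-treated cultures.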

[3] = NCI Yeast Anticancer Drug Screen. Data for the rad50EPP+ strain (AID 151);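 note: 0% = growth of vehicle-treated control cultures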; settings: S. cerevisiae rad50 mutant strain, stronger effect = higher value
In short: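 Compounds were applied to the rad50EPP+ yeast strain, which bears a defined DNA repair alteration, and growth inhibition was determined relative to vehicle-treated cultures.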

[4] = NCI Yeast Anticancer Drug Screen. Data for the rad50 strain (AID 155);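 note: 0% = growth of vehicle-only cultures of the same strain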; settings: S. cerevisiae rad50 strain growth inhibition, stronger effect = higher value
In short: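 Relative growth inhibition (compound vs vehicle) was measured in yeast with a defined repair-gene alteration.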

[5] = NCI Yeast Anticancer Drug Screen. Data for the mec2-1 strain (AID 157); settings: S. cerevisiae mec2-1 strain, stronger effect = higher value
In short: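 Strain: mec2-1 (DNA repair/cell cycle alteration). Compound exposure, then growth measured; inhibition expressed relative to vehicle.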

[6] = NCI Yeast Anticancer Drug Screen. Data for the rad14 strain (AID 159);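 note: 0% = growth of vehicle-treated control cultures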; settings: S. cerevisiae rad14 strain growth inhibition, stronger effect = higher value
In short: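 Screen for anticancer potential: a yeast strain altered in DNA damage repair is grown with compound, and reduced growth is quantified against vehicle controls.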

[7] = NCI Yeast Anticancer Drug Screen. Data for the sgs1 mgt1 strain (AID 161);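 note: 0% = growth of cultures given vehicle only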; settings: S. cerevisiae sgs1 mgt1 strain, stronger effect = higher value
In short: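 Mutant yeast exposed to compound; growth scored against vehicle-only wells.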

[8] = NCI Yeast Anticancer Drug Screen. Data for the CLN2oe strain (AID 163);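 note: 0% = growth of vehicle-only control cultures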; settings: S. cerevisiae CLN2oe strain, stronger effect = higher value
In short: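 Growth of a genetically modified yeast strain is measured after compound exposure and compared with cultures given vehicle alone.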

[9] = NCI Yeast Anticancer Drug Screen. Data for the cln2 rad14 strain (AID 165);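 note: 0% = growth equal to vehicle treated cultures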; settings: S. cerevisiae cln2 rad14 strain, stronger effect = higher value
In short: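 Compounds are applied to the cln2 rad14 yeast strain, and growth is then compared with that of vehicle-treated cultures to give inhibition.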

[10] = NCI Yeast Anticancer Drug Screen. Data for the bub3 strain (AID 167); settings: S. cerevisiae bub3 mutant strain, stronger effect = higher value
In short: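 Screening used yeast with an engineered genetic alteration affecting cell cycle control. Compound-exposed cultures were compared with vehicle cultures, and reduced growth was taken as inhibition.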

[11] = NCI Yeast Anticancer Drug Screen. Data for the wt2 strain (AID 169);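 note: 0% = growth of vehicle-treated yeast cultures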; settings: S. cerevisiae wt2 strain growth inhibition, stronger effect = higher value
In short: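 This strain belongs to a panel of yeast strains with defined genetic alterations in DNA damage repair or cell cycle control. Compounds are applied, and growth inhibition is measured against vehicle-treated cultures.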

[12] = NCI Yeast Anticancer Drug Screen. Data for the mlh1 strain (AID 171);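 note: 0% = growth of vehicle-treated control cultures of the same strain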; settings: S. cerevisiae mlh1 strain growth inhibition, stronger effect = higher value
In short: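 Growth of the mutant yeast strain after compound exposure, expressed as inhibition relative to vehicle-only controls.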

[13] = NCI Yeast Anticancer Drug Screen. Data for the sgs1 strain (AID 173);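 note: 0% = growth of vehicle-only control cultures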; settings: S. cerevisiae sgs1 mutant, stronger effect = higher value
In short: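 Growth of a yeast strain bearing a defined genetic alteration is measured after compound treatment. Inhibition is expressed relative to vehicle-only controls.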

[14] = NCI Yeast Anticancer Drug Screen. Data for the mlh1 rad18 strain (AID 175); settings: S. cerevisiae mlh1 rad18 strain growth inhibition, stronger effect = higher value
In short: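 Read-out is yeast growth inhibition, calculated against vehicle-only controls. The compound was applied to a strain engineered with DNA damage repair alterations.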

[15] = NCI Yeast Anticancer Drug Screen. Data for the rad18 strain (AID 177); settings: S. cerevisiae rad18 mutant growth inhibition, stronger effect = higher value
In short: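 Growth of the mutant yeast strain after compound exposure, normalised to vehicle-only cultures.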

[16] = at 5.0 µM (retest, dose inferred, filed as 0.5)
[17] = at 50.0 µM (retest, dose inferred, filed as 5.0)

## O=C1OC(OC/C(Br)=C(\Br)COC2OC(=O)C(Cl)=C2Cl)C(Cl)=C1Cl (stereo not drawn)
[1]; at 1.2 µM
  growth inhibition: 0%
[1]; at 3.7 µM
  growth inhibition: 2%
[1]; at 11.0 µM
  growth inhibition: 3%
[1]; at 33.0 µM
  growth inhibition: 5%
[1]; at 100.0 µM
  growth inhibition: 15%
[2]; at 1.2 µM
  growth inhibition: 0%
[2]; at 3.7 µM
  growth inhibition: 0%
[2]; at 11.0 µM
  growth inhibition: 2%
[2]; at 33.0 µM
  growth inhibition: 8%
[2]; at 100.0 µM
  growth inhibition: 18%
[3]; at 1.2 µM
  growth inhibition: -1%
[3]; at 3.7 µM
  growth inhibition: 1%
[3]; at 11.0 µM
  growth inhibition: 3%
[3]; at 33.0 µM
  growth inhibition: 6%
[3]; at 100.0 µM
  growth inhibition: 16%
[4]; at 1.2 µM
  growth inhibition: 0%
[4]; at 3.7 µM
  growth inhibition: 1%
[4]; [16]
  growth inhibition: 37%
[4]; at 11.0 µM
  growth inhibition: 0%
[4]; at 33.0 µM
  growth inhibition: 7%
[4]; [17]
  growth inhibition: 91% (active)
[4]; at 50.0 µM
  growth inhibition: 98.7% (active)
[4]; at 100.0 µM
  growth inhibition: 15%
[5]; at 1.2 µM
  growth inhibition: -2%
[5]; at 3.7 µM
  growth inhibition: 2%
[5]; [16]
  growth inhibition: 20%
[5]; at 11.0 µM
  growth inhibition: 5%
[5]; at 33.0 µM
  growth inhibition: 13%
[5]; [17]
  growth inhibition: 98% (active)
[5]; at 50.0 µM
  growth inhibition: 96.1% (active)
[5]; at 100.0 µM
  growth inhibition: 26%
[6]; at 1.2 µM
  growth inhibition: 1%
[6]; at 3.7 µM
  growth inhibition: 2%
[6]; at 11.0 µM
  growth inhibition: 4%
[6]; at 33.0 µM
  growth inhibition: 9%
[6]; at 100.0 µM
  growth inhibition: 16%
[7]; [16]
  growth inhibition: 39%
[7]; [17]
  growth inhibition: 99% (active)
[7]; at 50.0 µM
  growth inhibition: 93.1% (active)
[8]; at 1.2 µM
  growth inhibition: -2%
[8]; at 3.7 µM
  growth inhibition: -1%
[8]; at 11.0 µM
  growth inhibition: 2%
[8]; at 33.0 µM
  growth inhibition: 9%
[8]; at 100.0 µM
  growth inhibition: 14%
[9]; [16]
  growth inhibition: 17%
[9]; [17]
  growth inhibition: 96% (active)
[9]; at 50.0 µM
  growth inhibition: 57.6%
[10]; at 1.2 µM
  growth inhibition: 0%
[10]; at 3.7 µM
  growth inhibition: -2%
[10]; [16]
  growth inhibition: 13%
[10]; at 11.0 µM
  growth inhibition: -4%
[10]; at 33.0 µM
  growth inhibition: 1%
[10]; [17]
  growth inhibition: 93% (active)
[10]; at 50.0 µM
  growth inhibition: 93.6% (active)
[10]; at 100.0 µM
  growth inhibition: 16%
[11]; at 1.2 µM
  growth inhibition: -1%
[11]; at 3.7 µM
  growth inhibition: -2%
[11]; at 11.0 µM
  growth inhibition: 0%
[11]; at 33.0 µM
  growth inhibition: 3%
[11]; at 100.0 µM
  growth inhibition: 10%
[12]; at 1.2 µM
  growth inhibition: -1%
[12]; at 3.7 µM
  growth inhibition: 0%
[12]; at 11.0 µM
  growth inhibition: 2%
[12]; at 33.0 µM
  growth inhibition: 4%
[12]; at 100.0 µM
  growth inhibition: 12%
[13]; at 1.2 µM
  growth inhibition: -1%
[13]; at 3.7 µM
  growth inhibition: 0%
[13]; at 11.0 µM
  growth inhibition: 0%
[13]; at 33.0 µM
  growth inhibition: 6%
[13]; at 100.0 µM
  growth inhibition: 20%
[14]; [16]
  growth inhibition: 53%
[14]; [17]
  growth inhibition: 96% (active)
[14]; at 50.0 µM
  growth inhibition: 94.3% (active)
[15]; at 1.2 µM
  growth inhibition: 1%
[15]; at 3.7 µM
  growth inhibition: 3%
[15]; at 11.0 µM
  growth inhibition: 9%
[15]; at 33.0 µM
  growth inhibition: 24%
[15]; at 100.0 µM
  growth inhibition: 60%
